# Source: article PMC11006913
# Biological target: HOXB6 (Homo sapiens, UniProt P17509 132-218)
# Experiment: PBM; 200 nM protein, PBS
# Settings: dsDNA, one strand shown
# Chain of HOXB6 (P17509 132-218): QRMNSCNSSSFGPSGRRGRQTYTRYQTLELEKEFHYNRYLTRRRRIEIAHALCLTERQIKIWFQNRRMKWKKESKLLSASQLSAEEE
row,Sequence,binding signal
1,CTCGGCTC,"8.95 upbm affinity estimate (log intensity, higher = more binding, comparable within an allelic series)"
2,CCGGGGCA,"8.98 upbm affinity estimate (log intensity, higher = more binding, comparable within an allelic series)"
3,AGTTATTG,"10.6 upbm affinity estimate (log intensity, higher = more binding, comparable within an allelic series)"
4,TGACTTAA,"10.5 upbm affinity estimate (log intensity, higher = more binding, comparable within an allelic series)"
5,AGGCGGAC,"9.04 upbm affinity estimate (log intensity, higher = more binding, comparable within an allelic series)"
6,CCAGCGGA,"8.93 upbm affinity estimate (log intensity, higher = more binding, comparable within an allelic series)"
7,GAGAGGGC,"8.79 upbm affinity estimate (log intensity, higher = more binding, comparable within an allelic series)"
8,GGCGTGGA,"9.03 upbm affinity estimate (log intensity, higher = more binding, comparable within an allelic series)"
9,AGTCCTCC,"9.06 upbm affinity estimate (log intensity, higher = more binding, comparable within an allelic series)"
10,CGTTGCCC,"9.12 upbm affinity estimate (log intensity, higher = more binding, comparable within an allelic series)"
11,CTCCTCGC,"9.05 upbm affinity estimate (log intensity, higher = more binding, comparable within an allelic series)"
12,AGGGAGGA,"9.03 upbm affinity estimate (log intensity, higher = more binding, comparable within an allelic series)"
13,CCGGAGCG,"9.17 upbm affinity estimate (log intensity, higher = more binding, comparable within an allelic series)"
14,GGCGGCAC,"9.21 upbm affinity estimate (log intensity, higher = more binding, comparable within an allelic series)"
15,ACCGTTAA,"10.6 upbm affinity estimate (log intensity, higher = more binding, comparable within an allelic series)"
16,AATGTTGT,"10.2 upbm affinity estimate (log intensity, higher = more binding, comparable within an allelic series)"
17,AAGGGACC,"8.97 upbm affinity estimate (log intensity, higher = more binding, comparable within an allelic series)"
18,CCACGGAC,"9.02 upbm affinity estimate (log intensity, higher = more binding, comparable within an allelic series)"
19,CTGGTCCC,"9.01 upbm affinity estimate (log intensity, higher = more binding, comparable within an allelic series)"
20,CCCGGTAG,"9.12 upbm affinity estimate (log intensity, higher = more binding, comparable within an allelic series)"

row,Sequence,binding signal
1,AATAGTTC,"10.1 upbm affinity estimate (log intensity, higher = more binding, comparable within an allelic series)"
2,CGGTAGGC,"8.98 upbm affinity estimate (log intensity, higher = more binding, comparable within an allelic series)"
3,TCTCATAA,"10.4 upbm affinity estimate (log intensity, higher = more binding, comparable within an allelic series)"
4,CCGAGCGC,"9.04 upbm affinity estimate (log intensity, higher = more binding, comparable within an allelic series)"
5,CCCTCCGA,"8.91 upbm affinity estimate (log intensity, higher = more binding, comparable within an allelic series)"
6,GGTTTTTA,"10.3 upbm affinity estimate (log intensity, higher = more binding, comparable within an allelic series)"
7,CCCAGCTC,"9.08 upbm affinity estimate (log intensity, higher = more binding, comparable within an allelic series)"
8,GCTTGCCC,"9.1 upbm affinity estimate (log intensity, higher = more binding, comparable within an allelic series)"
9,ATTTCATA,"10.2 upbm affinity estimate (log intensity, higher = more binding, comparable within an allelic series)"
10,CTGCCTGC,"8.97 upbm affinity estimate (log intensity, higher = more binding, comparable within an allelic series)"
11,TCCTAGGA,"9.16 upbm affinity estimate (log intensity, higher = more binding, comparable within an allelic series)"
12,AATGATTG,"10.7 upbm affinity estimate (log intensity, higher = more binding, comparable within an allelic series)"
13,AATTTCGG,"10.2 upbm affinity estimate (log intensity, higher = more binding, comparable within an allelic series)"
14,GCACGTGC,"9.36 upbm affinity estimate (log intensity, higher = more binding, comparable within an allelic series)"
15,TAATGGAA,"10.8 upbm affinity estimate (log intensity, higher = more binding, comparable within an allelic series)"
16,AGCCTAGG,"9.03 upbm affinity estimate (log intensity, higher = more binding, comparable within an allelic series)"
17,AAAAAAAT,"10.2 upbm affinity estimate (log intensity, higher = more binding, comparable within an allelic series)"
18,CGCACACC,"9.11 upbm affinity estimate (log intensity, higher = more binding, comparable within an allelic series)"
19,AAATGGTC,"10.6 upbm affinity estimate (log intensity, higher = more binding, comparable within an allelic series)"
20,CAACATAA,"10.4 upbm affinity estimate (log intensity, higher = more binding, comparable within an allelic series)"
